In PubChem BioAssay AID1117319 (Southern Research Institute, 2015):
Values joined by “and” are separate entries in the source; they are usually repeats but may differ in a detail not shown here. Equal entries are not always repeated. Hit rate of the full screen: of about 260,000 compounds, about 1,500 (0.58%) were called active. Another 5% or so got no clear call; they are omitted.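 The calls were made as follows: active = inhibition above a set limit at one or more doses, reproduced on every date tested; inconclusive = results disagree between test dates, or hit never tested in dose response; inactive = the rest.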 The list is a sample of the results. Potency and affinity values are given separately.

These compounds were tested against Virion infectivity factor (Human immunodeficiency virus type 1 group M subtype B (isolate BH10)) + Virion infectivity factor (Human immunodeficiency virus type 1 group M subtype B (isolate BRU/LAI)) + Virion infectivity factor (Human immunodeficiency virus type 1 group M subtype B (isolate PCV12)) + Virion infectivity factor (Human immunodeficiency virus type 1 group M subtype B (isolate HXB2)) + DNA dC->dU-editing enzyme APOBEC-3G (Homo sapiens) (UniProt P69720+P69721+P69722+P69723+Q9HC16) (assay: HIV-1 Vif–A3G interaction blockers – biochemical, TR-FRET, GST-Vif 1-94, biotin-A3G peptide, dose response retest, primary screen (AID 1117319;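 also: Vif residues 1-94 fused to GST binding biotinylated APOBEC3G peptide 110-148; 0% = full assay without inhibitor and 100% = GST in place of GST-Vif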)). Settings: TR-FRET GST-Vif / biotin-A3G peptide binding; stronger effect = higher value.

inhibition, inactive:
COc1ccc(-c2nc(SC(CC(=O)NCCO)c3cccs3)n[nH]2)cc1 (centres undefined) -4.6%
Cc1ccc(-c2nnc(N3CCOCC3)c3ccccc23)cc1S(=O)(=O)N(C)C -45.2%
Cc1nc(NCCc2ccccc2)c2nnn(Cc3ccccc3)c2n1 -8.97%
COc1ccc(CC(=O)NCc2ccccc2F)cc1S(=O)(=O)N1CCOCC1 -8.33%
Cc1ccccc1NC(=O)Cc1nc(COC(=O)COc2cccc(C)c2C)cs1 -1.31%
Cc1ccc(-c2nn[nH]n2)o1 -6.6%
COCCNC(=O)/C(C#N)=C/c1ccc(OC(=O)c2cccs2)c(OC)c1 12.9%
COCCNC(=O)/C(C#N)=C/c1cccc(/C=C(\C#N)C(=O)NCCOC)c1 -1.66%
CCCN1C2CCCC1CC(NC(=O)c1ccccc1Br)C2 (centres undefined) -0.94%
COc1cc(C2NC(=O)NC3=C2C(=O)OC3)cc(OC)c1OC (centres undefined) -6.88%
Cn1cc(C(=O)Nc2ccc(Cl)cc2)c(C(F)(F)F)n1 -6.34%
COc1ccc(Sc2ccc(/C=C3\C(=O)NN(c4ccccc4)C3=O)o2)cc1 27.1%
CCCN1C(=O)/C(=C/c2ccc(C)s2)NC1=S 1.31%
COc1ccc(NC(=O)CCC(=O)N/N=C/c2ccc([N+](=O)[O-])s2)cc1 23.7%
CCN1C(=O)/C(=C/c2ccc(C)s2)NC1=S 20.4%
Cc1ccc(/C=C2/NC(=O)N(Cc3ccc(Br)cc3)C2=O)o1 18.3%
COc1ccc(NCc2ccc([N+](=O)[O-])s2)cc1 -7.61%
CC(=O)c1sc(NC(=O)c2ccc(F)cc2)nc1-c1ccccc1 -5.82%
C[C@@H](CO)NC(=O)c1ccc2c3n(nc2c1)-c1ccccc1CO3 -3.9%
COc1cccc(CN2CCC(n3nccc3NC(=O)C3CC3)CC2)c1 3.21%
CCCN1CCN(CC(O)COC(c2ccc(OC)cc2)c2ccc(OC)cc2)CC1 (centres undefined) 3.65%
Cc1cccc(NC(=O)c2sc3nc(-c4ccc(F)cc4)cn3c2C)n1 -26.2%
O=C(NC(=S)Nc1ccccc1N1CCCC1)c1cccc(F)c1 5.9%
COc1cc(/C=N/Nc2nc(=O)[nH]nc2C)cc([N+](=O)[O-])c1O 5.18%
O=C(NC1CCCCC1)c1ccccc1NC(=O)C1CC(=O)N(c2ccc(Cl)cc2)C1 (centres undefined) 31.5%
C/C(O)=c1/ccc2cccc3nc(C)nc1c23 32.6%
NNc1nc(C(F)(F)F)nc2ccccc12 -3.12%
Cc1ccc(S(=O)(=O)NC2CCCCC2)cc1C(=O)N1CCC(C(N)=O)CC1 -4.11%
CC(C)(C)c1ccc(/C=C2\Oc3c(ccc(O)c3CN3CCN(CCO)CC3)C2=O)cc1 2.03%
CCc1ccc(/C=C2\Oc3c(ccc(O)c3CN3CCN(C)CC3)C2=O)cc1 29.7%
CCN1CCN(Cc2c(O)ccc3c2O/C(=C\c2ccccc2)C3=O)CC1 -1.46%
COc1ccccc1-c1coc2c(CN3CCCC(C)C3)c(O)ccc2c1=O (centres undefined) -11.2%
Cc1ccc(/C=C2\Oc3c(ccc(O)c3CN3CCN(CCO)CC3)C2=O)cc1 -6.62%
COCCN(CCOC)Cc1c(O)ccc2c1O/C(=C\c1ccco1)C2=O 25.4%
C=CCN1C(C(=O)c2ccccc2)=C(OC(=O)COc2ccccc2)c2ccccc2S1(=O)=O -2.45%
COc1cc(OC)cc(-c2cc(N3C(=O)Nc4ccccc4N3O)n[nH]2)c1 2.06%
CCN(CC)CCCC(C)Nc1nccc2cccc(Cl)c12 (centres undefined) -1%
C=CCn1c(SCC(=O)NCCOC)nc2scc(-c3ccco3)c2c1=O 27.8%
C=CCn1c(SCC(=O)NCCCC(=O)OCC)nc2scc(-c3ccco3)c2c1=O -13%
Cc1onc(-c2c(F)cccc2Cl)c1C(=O)Nc1nccs1 -2.44%
Cc1onc(-c2c(F)cccc2Cl)c1C(=O)Nc1nnc(-c2ccccc2)s1 -20.2%
CCN1CCN(C(=O)c2ccc(CSc3ccc(C)cc3)cc2)CC1 -0.41%
O=C(Cn1c(=O)oc2ccccc21)Nc1ccc(S(=O)(=O)N2CCCCC2)cc1 16%
O=Cc1cccc(OCc2cccc3ccccc23)c1 -9.48%
c1ccc2c(c1)CCCN2Cc1nnnn1C1CCCC1 4.12%
c1ccc(Cc2nnc3n2CCCCC3)cc1 -1.19%
CSc1ccccc1NC(=O)CN(C)C(=O)c1c(C)nn(Cc2ccccc2)c1C 0.13%
CN(Cc1ccco1)C(=O)c1c[nH]c2ccc(S(=O)(=O)Nc3ccc4c(c3)OCCO4)cc2c1=O 11.3%
CCc1ccc(NS(=O)(=O)c2ccc3[nH]cc(C(=O)N(C)Cc4ccco4)c(=O)c3c2)cc1 6.93%
CC(C)N(C(=O)[C@H]1C[C@H](CC(=O)NCCN2CCOCC2)C(=O)N2CCc3c([nH]c4ccc(Cl)cc34)[C@]12C)C(C)C -2.31%
C=CCn1c(COc2ccccc2F)nnc1SCC(=O)NC(=O)NCc1ccco1 13.7%
C=CCn1c(COc2cccc(C)c2)nnc1SCC(=O)NC(=O)NCc1ccco1 3.84% and 20.2%
CC(C)(C)NC(=O)/C=C/c1cccs1 -6.7%
COc1ccc(/C=C2/C(=O)N=C(N)N2C)cc1OC -1.18%
COC(=O)c1ccc(Sc2nnnn2-c2ccccc2)c([N+](=O)[O-])c1 4.9%
CC(=O)c1ccc(Sc2nnnn2-c2ccccc2)c([N+](=O)[O-])c1 7.06%
Cc1csc(NC(=O)Cc2ccccc2[N+](=O)[O-])n1 -11%
CN(C(=O)CSc1nnc2ccccn12)C1CCS(=O)(=O)C1 (centres undefined) 5.32%
Cc1ccc(OCCCC(=O)Nc2ccc(S(N)(=O)=O)cc2)cc1 -3.06%
